In PubChem BioAssay (NCATS):
Inconclusive results are not listed. A number with no mark means an inactive call. Activity calls are given as the source filed them. The call rests on the fitted dose curve; in most records, active means well fitted curve in the direction sought with a large enough effect; inconclusive means small, poorly fitted or top-dose-only effect, or another doubt; inactive means no such curve, though single readings can be large; an effect the other way counts as inactive or inconclusive.

Key:
OV90 = experiment: Primary qHTS to identify gynecologic anti-cancer compounds using libraries of approved drugs and bioactive compounds (AID 1345084); settings: Gynecologic cancer cell panel viability, ATPlite luminescence, 48 h; series mostly up to 57.5 µM; further: nearly all actives have a fitted effect of over 55% in size
In short: (§1)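 Cells, 1,000 per well, plated 16 h, then exposed 48 h at 37 C to compounds. Viability by ATPlite luminescence after 15 min at room temperature.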

PA-1 = experiment: as above; settings: Gynecologic cancer cell panel viability, ATPlite luminescence, 48 h; series mostly up to 57.5 µM
In short: as §1

SKOV3 = experiment: as above; settings: Gynecologic cancer cell panel viability, ATPlite luminescence, 48 h; series mostly up to 57.5 µM
In short: as §1

Tov-21-G = experiment: as above; settings: Gynecologic cancer cell panel viability, ATPlite luminescence, 48 h; series mostly up to 57.5 µM
In short: as §1

[1] = qHTS assay to identify inhibitors of the type 1 interferon - major histocompatibility complex class I in skeletal muscle: Counter screen cell viability and HiBit confirmation (AID 1347412); settings: iHSKM muscle cells + IFN-b, HiBiT or CellTiter-Glo, 24 h; for activity change, negative = inhibition: at 45.9 µM (top of the series); on all read-outs here: nearly all actives have a fitted effect of over 60% in size
In short: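 Myoblasts (C25cl48, HLA-B HiBiT) seeded in medium without dexamethasone, IFN-b 4 ng/ml added except unstimulated columns; 1 hr later compounds pinned (12-pt 1:3, top 46 uM final). Incubated 24 hrs, lysed 10 min, luminescence measured.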

Tov112D = experiment: Primary qHTS to identify gynecologic anti-cancer compounds using libraries of approved drugs and bioactive compounds (AID 1345084); settings: Gynecologic cancer cell panel viability, ATPlite luminescence, 48 h; series mostly up to 57.5 µM; further: nearly all actives have a fitted effect of over 55% in size
In short: as §1
On the % scale 0 is the no-effect control and ±100 the full control effect; potency means the concentration at half of the fitted maximal effect.

Nc1nccn2c(C3CCC(C(=O)O)CC3)nc(-c3cc4cccc(Cl)c4[nH]3)c12 (configuration not stated)
Potency (OV90): 10 µM (active)
Potency (PA-1): 7.94 µM (active)
Potency (SKOV3): 3.16 µM (active)
Potency (Tov-21-G): 4.47 µM (active)

CCOc1cc2ncc(C#N)c(Nc3ccc(F)c(Cl)c3)c2cc1NC(=O)/C=C/CN(C)C
Potency (OV90): inactive
Potency (SKOV3): 0.398 µM (active)
Potency (Tov-21-G): 1 µM (active)
Potency ([1]; HiBiT): 1.98 µM (active)
Potency ([1]; Viability): 17.6 µM (active)

Cc1cc(OCc2nnc(SC3CCCC3)n2-c2cccnc2)ccc1-c1ccc(S(C)(=O)=O)cc1
Potency (OV90): 1.78 µM (active)
Potency (PA-1): 12.6 µM (active)
Potency (SKOV3): 0.794 µM (active)
Potency (Tov-21-G): 28.2 µM (active)
Potency (Tov112D): 31.6 µM (active)
activity change, negative = inhibition ([1]; Viability): -25.3%

COC(=O)N[C@@H](C)CNc1nccc(-c2cn(C(C)C)nc2-c2cc(Cl)cc(NS(C)(=O)=O)c2F)n1
Potency (OV90): inactive
Potency (PA-1): inactive
Potency (Tov-21-G): 1.58 µM (active)
Potency (Tov112D): inactive
activity change, negative = inhibition ([1]; Viability): -18.1%

CC(C)c1cc(CNc2nc(Nc3cc(C4CC4)[nH]n3)cc(N3CCN(C)CC3)n2)on1
Potency (OV90): 3.16 µM (active)
Potency (PA-1): 0.398 µM (active)
Potency (SKOV3): 1 µM (active)
Potency (Tov112D): 5.01 µM (active)
Potency ([1]; HiBiT): 1.98 µM (active)
activity change, negative = inhibition ([1]; Viability): 6.65%

Cc1c(CN2CCN(C(=O)C(C)O)CC2)sc2c(N3CCOCC3)nc(-c3cnc(N)nc3)nc12 (configuration not stated)
Potency (OV90): 1.78 µM (active)
Potency (SKOV3): 1 µM (active)
Potency (Tov-21-G): 2.24 µM (active)

CN(c1ccccc1CNc1nc(Nc2ccc3c(c2)CC(=O)N3)ncc1C(F)(F)F)S(C)(=O)=O
Potency (OV90): 8.91 µM (active)
Potency (PA-1): 15.8 µM (active)
Potency (Tov-21-G): inactive
Potency (Tov112D): 25.1 µM (active)

Cc1cc2c(F)c(Oc3ncnn4cc(OCC(C)O)c(C)c34)ccc2[nH]1 (configuration not stated)
Potency (OV90): inactive
Potency (SKOV3): inactive
Potency (Tov-21-G): inactive
Potency (Tov112D): inactive

CC[C@]1(O)CC2CN(CCc3c([nH]c4ccccc34)[C@@](C(=O)OC)(c3cc4c(cc3OC)N(C)[C@H]3[C@@](O)(C(=O)OC)[C@H](OC(C)=O)[C@]5(CC)C=CCN6CC[C@]43[C@@H]65)C2)C1 (some centres not stated)
Potency (OV90): 3.16 µM (active)
Potency (PA-1): 0.282 µM (active)
Potency (Tov-21-G): 0.316 µM (active)
Potency (Tov112D): 0.282 µM (active)

CC(Cc1cc2c(c(C(N)=O)c1)N(CCCO)CC2)NCCOc1ccccc1OCC(F)(F)F (configuration not stated)
Potency (OV90): inactive
Potency (PA-1): inactive
Potency (SKOV3): inactive
Potency (Tov-21-G): inactive
Potency (Tov112D): inactive

Cc1c[nH]c2nccc(Oc3c(F)cc(Nc4cc(Cl)nc(N)n4)cc3F)c12
Potency (OV90): inactive
Potency (Tov112D): 7.94 µM (active)

COc1cc(C2c3cc4c(c(O)c3CC(CO)C2C(=O)O)OCO4)cc(OC)c1O (configuration not stated)
Potency (PA-1): 2 µM (active)
Potency (SKOV3): 11.2 µM (active)
Potency (Tov112D): 4.47 µM (active)

C[C@H]1[C@H](O)O[C@@H]2O[C@@]3(C)CC[C@H]4[C@H](C)CC[C@@H]1[C@@]24OO3
Potency (OV90): inactive
Potency (Tov-21-G): 28.2 µM (active)

CC1(C)CC(=O)C2=C(C1)NC(=S)NC2c1cccc(O)c1 (configuration not stated)
Potency (OV90): inactive
Potency (Tov-21-G): 1.26 µM (active)
Potency (Tov112D): 0.891 µM (active)

O=C(CSc1nc2c(c(=O)n1-c1ccccc1)SCC2)Nc1ccc(-c2ccccc2)cn1
Potency (OV90): 1.26 µM (active)
Potency (Tov-21-G): 0.316 µM (active)
Potency (Tov112D): 0.158 µM (active)

O=[N+]([O-])c1cccc2[nH]c(CNc3nc(N4CCOCC4)nc4c3ncn4-c3ccsc3)nc12
Potency (PA-1): 0.891 µM (active)
Potency (SKOV3): 0.794 µM (active)
Potency (Tov112D): 0.447 µM (active)

Cc1ccc(C(=O)Nc2noc3ccccc23)cc1
Potency (OV90): 11.2 µM (active)
Potency (Tov-21-G): 28.2 µM (active)
Potency (Tov112D): 28.2 µM (active)

O=S(=O)(c1ccccc1)c1cnc2c(N3CCNCC3)cccc2c1
Potency (PA-1): inactive
Potency (Tov-21-G): inactive

C(#Cc1nc2ncccc2nc1OCCN1CCCC1)c1ccccc1
Potency (PA-1): 6.31 µM (active)
Potency (SKOV3): 14.1 µM (active)
Potency (Tov-21-G): 14.1 µM (active)
Potency (Tov112D): 14.1 µM (active)

NC[C@@](O)(c1ccc(Cl)cc1)c1ccc(-c2cn[nH]c2)cc1
Potency (PA-1): 15.8 µM (active)
Potency (SKOV3): 20 µM (active)
Potency (Tov-21-G): 10 µM (active)
Potency (Tov112D): 25.1 µM (active)
Potency ([1]; HiBiT): 6.25 µM (active)
Potency ([1]; Viability): 8.83 µM (active)
